According to PubChem BioAssay (NCI):
About 83,000 compounds went through this panel and 20% of them were active in at least one assay; those are over-represented in the sample as a whole.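 Cell lines were cultured in 96-well plates, exposed to a single compound concentration, and assessed for percent growth 48 hours later.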 Unmarked numbers belong to inactive results. Calls of active or inactive are those of the source.

tested on: CAKI-1 renal; test: NCI-60 one-dose screen, 48 h (100 = growth as untreated, 0 = no growth, -100 = all killed); details: 10 µM unless noted
Description: Growth inhibition of the CAKI-1 human tumor cell line is measured as a screen for anti-cancer activity. Cells are grown in 96 well plates and exposed to the test compound for 48 hours. Compounds are tested at a single concentration, which is 10^-5 M for most compounds. The reported endpoint is percent growth (GI% or GIPRCNT), where numbers from 0 - 100% represent growth inhibition, and numbers from -100% - 0 represent cell death. For example, a value of 40 represents 60% growth inhibition. A value of 0 means no net growth occurred over the course of the experiment. A value of -40 indicates 40% of cells at the beginning of the experiment died by the end of the experiment. A value of -100 means all cells are dead at the end of the experiment.
NCI-60 Human Tumor Cell Lines Screen was performed using the standard one-dose NCI protocol, which is described in more detail at https://dtp.cancer.gov/discovery_development/nci-60/default.htm.
Compounds with GIPRCNT values below 10 were considered active. Activity score was based on GIPRCNT using the following formula: […]
Score is 0 for GIPRCNT values of 100 or above, 50 for GIPRCNT values of 0, and 100 for GIPRCNT values of -100.

SMILES | growth
Cc1nn(-c2ccccc2)c(/N=C/N(C)C)c1/C=C/C(=O)c1ccc(Cl)cc1 | 50.4%
C/C(=N\O)C(=O)NCCCCCC(=O)Nc1ccccc1 | 91.9%
Fc1ccc2c(c1)c(-c1nc(-c3c[nH]c4ncccc34)cs1)cn2CCCN1CCOCC1 | 56.2%
CCCCn1sc(=O)n(Cc2ccc(CNC(=O)OCc3ccc4c(Cl)cc(Cl)c(O)c4n3)cc2)c1=O | 54.6%
Cn1cccc1/C=C1\C(=O)Nc2ccccc21 | 86%
COc1cc(-c2nc3ccc(C)cc3[nH]2)ccc1OCC(=O)N=Nc1c(O)[nH]c2ccc(Cl)cc12 | -61.8% (active)
COc1ccc(C2=NN(C(=O)c3cc(OC)c(OC)c(OC)c3)C(c3ccc(N(C)C)cc3)C2)cc1 (stereo not given) | 39.1%
OC(c1ccccc1)(c1ccccc1)c1ccccc1-c1ccccc1 | 84.2%
Nc1c(C(=O)Nc2ccncc2)sc2nc3c(cc12)CCCCC3 | 81.6%
CNCc1cccc2c1OCCOCCN(C)C(=O)CN(C)S(=O)(=O)c1ccc(cc1)-c1cnc(N)c(n1)C(=O)N2 | 27.2%
C#CC#CC#CC#CC#CC#CC#CC#CCC1OCC(COC(=O)O[C@@H](C(=O)O[C@H]2C[C@@]3(O)[C@@H](OC(=O)c4ccccc4)[C@@H]4[C@]5(OC(C)=O)CO[C@@H]5C[C@H](O)[C@@]4(C)C(=O)[C@H](OC(C)=O)C(=C2C)C3(C)C)[C@@H](NC(=O)c2ccccc2)c2ccccc2)O1 (stereo not given in full) | 49.6%
C(/C=C/c1ccccc1)=Nc1ccc(CCc2ccc(N=C/C=C/c3ccccc3)cc2)cc1 | 41.7%
C=CCOC(=O)C1=C(C)NC(=O)NC1c1c(Cl)n(C)c2ccccc12 (stereo not given) | 94.3%
CN1CCN(CCCOC(=O)c2c3c(n4ccccc24)C(=O)c2ncccc2C3=O)CC1 | 0.119% (active)
COc1cccc(/C=C/C(=O)c2cc3c(N)c(C(=O)Nc4ccccc4C)sc3nc2C)c1 | 32.2%
Cn1cc(-c2ccc3cc(-c4ccc(CC(=O)Nc5cc(C(C)(C)C)on5)cc4)cnc3c2)cn1 | 12.8%
COc1ccc2cc(Cn3cc[n+](Cc4ccc5ccccc5c4)c3)ccc2c1 | 96%
CCOC(=O)Nc1nc2ccc(SCC(C)C)cc2s1 | 96.6%
O=C(N/N=C/c1ccc(O)cc1O)c1ccc(Nc2ccnc(C(F)(F)F)c2)cc1 | 34.9%
CCNC(=O)Oc1ccc(/C(=C(/C)Cc2ccc(OC)cc2)c2ccc(OCCN3CCCCCC3)cc2)cc1 | 82.5%

SMILES | growth
N#Cc1c(-c2ccccc2)cc(-c2ccccc2)n(CCCC(=O)NO)c1=O | 10.6%
O=P(O)(O)OCC1OC(n2cnc3c(NCc4ccccc4)ncnc32)C(O)C1O (stereo not given) | 11%
COc1ccc(C2C(C#N)=C(N)Oc3c2sc2c(Br)cccc32)cc1 (stereo not given) | 35.9%
Cc1[nH]c(C(=O)Nc2cccc(OC3CCNCC3)c2)c(Cl)c1Cl | 70.3%
NC(=O)c1ccc(NC(=O)c2oc3ccccc3c2-c2cnn(-c3ccccc3)c2)cc1 | -29.4% [50 µM] (active)
CCn1cc(C2=C(c3cn(C)c4ncccc34)C(=O)NC2=O)c2cccnc21 | 61.6%
COc1ccc(-c2cn(-c3ccc(Cl)cc3)c(SCC(=O)c3ccc([N+](=O)[O-])cc3)n2)cc1 | 76.1%
N#Cc1c(-c2cccc([N+](=O)[O-])c2)cc(-c2ccc(Nc3nc(Nc4ccc(F)cc4)nc(Nc4ccc(F)cc4)n3)cc2)nc1N | 113%
COc1cc2c(c(OC)c1OC)C(=O)N[C@@H]1[C@@H](O)[C@@H](O)[C@H](O)C[C@@H]21 | 94.1%
CCOC(=O)c1c(C)nn(CC(O)c2ccccc2)c1NC(=O)Nc1cccc(F)c1 (stereo not given) | 83.4%
Cc1[nH]c(/C=C/C(=O)c2ccc(C(F)(F)F)c(F)c2)c(C)c1C(=O)NCC(C)C | 94.8%
C/C(C=O)=C\c1ccc2c(c1)OCO2 | 107%
C=NNc1ccccc1 | 84.1%
N=C(N)c1ccc(-c2ccc(-c3ccc(Cl)cc3Cl)s2)cc1F | -82.8% (active)
COc1cc2c3c(n(CCCCNCCCn4c5c(c6cc(OC)c(OC)cc6c4=O)C(=O)c4cc6c(cc4-5)OCO6)c(=O)c2cc1OC)-c1cc2c(cc1C3=O)OCO2 | 93.3%
COc1cc(Nc2c3ccc(Cl)cc3nc3ccc(OC)cc23)c2ncccc2c1 | 32.2%
COc1cc2c(/C=C3\C(=O)Nc4ccccc43)c(C(=O)O)[nH]c2cc1C | 94.8%
O=C1Nc2ccccc2/C1=C/c1cn(C[C@@H](O)Cn2c3ccccc3c(=O)c3ccccc32)c2ccccc12 | 74.2%
O=C(Cn1nnc2ccccc21)Nc1ccc(-c2nc3ccccc3s2)cc1 | 85.5%
COc1ccc(OC)c(Nc2nnc(-c3ccc(Cl)cc3)o2)c1 | 65.3%
